The source of these data is PubChem BioAssay (EPA / NIEHS).

Activity calls are given as the source filed them. How the source made its calls: active means hit-call score of the fitted dose curve at least 0.9, where 1 is the maximum; inactive means score below 0.9.

Read-out in test [1]: Urokinase-type plasminogen activator receptor (uPAR), PLAUR (gene 5329)
The test can be described thus: BSK_4H_uPAR: BioMAP Diversity Plus: 4H Assay for Urokinase-type plasminogen activator receptor (uPAR) Biomarker Activity (AID 2283030). The note with it: primary human endothelial cells (HUVEC); actives raise or lower the signal. In a few lines: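 Human umbilical vein endothelial cells in the 4H system, 24 h after chemical dosing. Cell-surface uPAR measured by ELISA, fitted in both directions versus DMSO; cytotoxicity checked by SRB total protein in parallel cultures.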

Read-out in test [2]: Vascular endothelial growth factor receptor 2 (Homo sapiens) (UniProt P35968)
Briefly: BSK_4H_VEGFRII: BioMAP Diversity Plus: 4H Assay for Vascular endothelial growth factor receptor 2 (VEGFR2) Biomarker Activity (AID 2283031). The note with it: primary human endothelial cells (HUVEC); actives raise or lower the signal. In short, it runs like this: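 Primary human umbilical vein endothelial cells (4H system), 24 h exposure; cell-surface VEGFR2 measured by ELISA. Bidirectional fitting versus DMSO; cytotoxicity checked in parallel by SRB total-protein staining.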

Read-out in test [3]: Human Leukocyte Antigen - DR isotype (HLADR), HLA-DRA (gene 3122)
Briefly: BSK_BE3C_HLADR: BioMAP Diversity Plus: BE3C Assay for Human Leukocyte Antigen - DR isotype (HLADR) Biomarker Activity (AID 2283032). The note with it: primary human bronchial epithelial cells; actives raise or lower the signal. In a few lines: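 Human primary bronchial epithelial cells in the BE3C system were exposed to chemicals for 24 h, after which HLA-DR levels were quantified by ELISA. Activity was fitted bidirectionally, gain or loss of signal, against DMSO as negative control and baseline.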

Read-out in test [4]: Vascular cell adhesion molecule 1 (VCAM1), VCAM1 (gene 7412)
Briefly: BSK_4H_VCAM1: BioMAP Diversity Plus: 4H Assay for Vascular cell adhesion molecule 1 (VCAM1) Biomarker Activity (AID 2283033).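 On outcome: cell-surface VCAM-1 protein measured by ELISA.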 The note with it: primary human endothelial cells (HUVEC); actives raise or lower the signal. In a few lines: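 Primary human umbilical vein endothelial cells were exposed to chemicals for 24 h, after which VCAM-1 was quantified by ELISA. Responses were fitted bidirectionally against DMSO as negative control and activity baseline.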

Read-out in test [5]: Interferon-gamma inducible Protein 10 (IP10), CXCL10 (gene 3627)
The test can be described thus: BSK_BE3C_IP10: BioMAP Diversity Plus: BE3C Assay for Interferon-gamma inducible Protein 10 (IP10) Biomarker Activity (AID 2283034). The note with it: primary human bronchial epithelial cells; actives raise or lower the signal. In a few lines:
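Human primary bronchial epithelial cells were exposed to chemicals for 24 hours, after which IP-10 levels were measured by ELISA. Data were fitted bidirectionally against DMSO, which served as the negative control and activity baseline.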

Read-out in test [6]: Monokine induced gamma interferon (MIG), CXCL9 (gene 4283)
Briefly: BSK_BE3C_MIG: BioMAP Diversity Plus: BE3C Assay for Monokine induced gamma interferon (MIG) Biomarker Activity (AID 2283035). As to conditions: primary human bronchial epithelial cells; actives raise or lower the signal. In a few lines: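 Primary human bronchial epithelial cells treated for 24 h; MIG levels measured by ELISA, fitted bidirectionally versus DMSO. Parallel SRB total-protein staining assessed cytotoxicity.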

Read-out in test [7]: Transforming growth factor beta 1 (TGFb1), TGFB1 (gene 7040)
The test can be described thus: BSK_BE3C_TGFb1: BioMAP Diversity Plus: BE3C Assay for Transforming growth factor beta 1 (TGFb1) Biomarker Activity (AID 2283036). The note with it: primary human bronchial epithelial cells; actives raise or lower the signal. In a few lines: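 Human primary bronchial epithelial cells (BE3C system) were dosed with chemical and TGF-b1 levels measured by ELISA at 24 h. Activity was fitted bidirectionally relative to DMSO negative control as baseline.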

Read-out in test [8]: Plasminogen activator inhibitor-1 (PAI1), SERPINE1 (gene 5054)
Briefly: BSK_BE3C_PAI1: BioMAP Diversity Plus: BE3C Assay for Plasminogen activator inhibitor-1 (PAI1) Biomarker Activity (AID 2283037). As to conditions: primary human bronchial epithelial cells; actives raise or lower the signal. In a few lines: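 Human primary bronchial epithelial cells were exposed to chemical for 24 h, then PAI-1 was quantified by ELISA. Activity was fitted bidirectionally relative to the DMSO negative control baseline.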

Read-out in test [9]: urokinase plasminogen activator (uPA), PLAU (gene 5328)
Briefly: BSK_BE3C_uPA: BioMAP Diversity Plus: BE3C Assay for urokinase plasminogen activator (uPA) Biomarker Activity (AID 2283038).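 Further: uPA protein level quantified by ELISA in cell cultures; uPA read one day after compound addition.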 The note with it: primary human bronchial epithelial cells; actives raise or lower the signal. In a few lines: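 Primary human bronchial epithelial cells, uPA measured by ELISA 24 h after dosing. Bidirectional change relative to DMSO; cytotoxicity checked in parallel cultures by sulforhodamine B total-protein staining.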

Read-out in test [10]: Urokinase-type plasminogen activator receptor (uPAR), PLAUR (gene 5329)
Briefly: BSK_BE3C_uPAR: BioMAP Diversity Plus: BE3C Assay for Urokinase-type plasminogen activator receptor (uPAR) Biomarker Activity (AID 2283039).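 Further: cells exposed to compound for one day before measurement.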 As to conditions: primary human bronchial epithelial cells; actives raise or lower the signal. In a few lines: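 Primary human bronchial epithelial cells were dosed with chemical and harvested 24 h later; uPAR was quantified by ELISA. Activity was fitted bidirectionally against DMSO as negative control and baseline.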

Read-out in test [11]: Interleukin-6 (IL6), IL6 (gene 3569)
Briefly: BSK_CASM3C_IL6: BioMAP Diversity Plus: CASM3C Assay for Interleukin-6 (IL6) Biomarker Activity for (AID 2283040). The note with it: primary human coronary artery smooth muscle cells; actives raise or lower the signal.

Read-out in test [12]: Interleukin-8 (IL8), CXCL8 (gene 3576)
The test can be described thus: BSK_CASM3C_IL8: BioMAP Diversity Plus: CASM3C Assay for Interleukin-8 (IL8) Biomarker Activity (AID 2283042).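 Further: IL-8 protein level quantified by ELISA.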 The note with it: primary human coronary artery smooth muscle cells; actives raise or lower the signal.

Read-out in test [13]: Human Leukocyte Antigen - DR isotype (HLADR), HLA-DRA (gene 3122)
Briefly: BSK_CASM3C_HLADR: BioMAP Diversity Plus: CASM3C Assay for Human Leukocyte Antigen - DR isotype (HLADR) Biomarker Activity (AID 2283043).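 Further: cell-surface HLA-DR protein level quantified by ELISA.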 As to conditions: primary human coronary artery smooth muscle cells; actives raise or lower the signal.

Read-out in test [14]: Macrophage colony-stimulating factor (MCSF), CSF1 (gene 1435)
Briefly: BSK_CASM3C_MCSF: BioMAP Diversity Plus: CASM3C Assay for Macrophage colony-stimulating factor (MCSF) Biomarker Activity (AID 2283044).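 Further: M-CSF protein amount quantified by ELISA after 24 h exposure.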 As to conditions: primary human coronary artery smooth muscle cells; actives raise or lower the signal.

Read-out in test [15]: Low-density lipoprotein receptor (LDLR), LDLR (gene 3949)
The test can be described thus: BSK_CASM3C_LDLR: BioMAP Diversity Plus: CASM3C Assay for Low-density lipoprotein receptor (LDLR) Biomarker Activity (AID 2283045).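 Further: LDLR protein level on the cell surface quantified by ELISA.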 As to conditions: primary human coronary artery smooth muscle cells; actives raise or lower the signal.

Read-out in test [16]: Monocyte Chemoattractant Protein-1 (MCP1), CCL2 (gene 6347)
Briefly: BSK_CASM3C_MCP1: BioMAP Diversity Plus: CASM3C Assay for Monocyte Chemoattractant Protein-1 (MCP1) Biomarker Activity (AID 2283046).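 Further: MCP-1 level quantified by ELISA 24 h after dosing.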 As to conditions: primary human coronary artery smooth muscle cells; actives raise or lower the signal.

Test [17] can be described thus: BSK_CASM3C_Proliferation: Cell Proliferation Assessment in the BioMAP Diversity Plus: CASM3C Assay (AID 2283047).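 Further: sulforhodamine B total protein stain as relative cell number at 560 nm; sub-confluent cells exposed 48 h before staining; fitted both ways against DMSO so gain or loss of cell number.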 As to conditions: primary human coronary artery smooth muscle cells.
Read-out in test [18]: Monokine induced gamma interferon (MIG), CXCL9 (gene 4283)
The test can be described thus: BSK_CASM3C_MIG: BioMAP Diversity Plus: CASM3C Assay for Monokine induced gamma interferon (MIG) Biomarker Activity (AID 2283048). As to conditions: primary human coronary artery smooth muscle cells; actives raise or lower the signal.

Read-out in test [19]: serum amyloid A (SAA), SAA1 (gene 6288)
Briefly: BSK_CASM3C_SAA: BioMAP Diversity Plus: CASM3C Assay for serum amyloid A (SAA) Biomarker Activity (AID 2283049).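 Further: SAA protein level quantified by ELISA.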 The note with it: primary human coronary artery smooth muscle cells; actives raise or lower the signal.

Read-out in test [20]: Tissue plasminogen activator (tPA), PLAT (gene 5327)
The test can be described thus: BSK_BE3C_tPA: BioMAP Diversity Plus: BE3C Assay for Tissue plasminogen activator (tPA) Biomarker Activity (AID 2283041).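 Further: tPA level quantified by ELISA one day after compound addition.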 The note with it: primary human bronchial epithelial cells; actives raise or lower the signal. In short, it runs like this: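 Human primary bronchial epithelial cells were dosed with chemical and tPA biomarker levels measured by ELISA 24 hours later. Activity was fitted bidirectionally against DMSO as negative control and baseline.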

For orientation: AC50 means the concentration at which the activity in the assay is half-maximal. In the case of `CCCCCCCCCCCC(C)=O`, the outcome in test [1], in [2], in test [3], in [6], in test [7] and in test [8] was inactive. Also, the result in [9], in test [10], in test [11], in test [12], in [13] and in test [15] was inactive. In addition, the outcome in test [18] and in test [19] was inactive. Besides, the AC50 in test [4] is 29.6 µM (active); in [5], 20 µM (active); in test [14], 35.9 µM (active); in test [16], 36.8 µM (active); in [17] it was 20 µM (active).
For the compound `CCCCCCCO`, the result in test [1], in test [2], in test [4], in test [5], in test [6] and in test [7] was inactive. Also, the outcome in [8], in [9], in test [10], in test [11], in test [20] and in [12] was inactive. The outcome in test [13], in test [14], in test [15], in test [16], in test [17] and in [18] was inactive. Also, the outcome in test [19] was inactive.
For the compound `CCOC(=O)C1=NOC(c2ccccc2)(c2ccccc2)C1`, the outcome in test [1], in [2], in test [3], in test [4], in test [5] and in [6] was inactive. In addition, the outcome in [7], in [8], in test [9], in [10], in test [11] and in [12] was inactive. The result in test [13], in test [14], in test [15], in test [16], in [17] and in test [18] was inactive. Further, the result in test [19] was inactive.
As for `O=C1CCCCCCCCCCC1`, the result in test [2], in test [3], in [4], in [5], in test [6] and in test [7] was inactive. Also, the outcome in test [8], in test [9], in test [10], in test [11], in test [20] and in test [12] was inactive. In addition, the result in [13], in test [14], in [15], in test [16], in test [17] and in test [18] was inactive. For the same compound, in test [19], the outcome was inactive.
As to `COC(OC)(C(=O)c1ccccc1)c1ccccc1`, the result in test [2], in test [3], in test [4], in [5], in test [6] and in test [7] was inactive. The outcome in test [8], in test [9], in test [10], in test [11], in test [20] and in test [12] was inactive. Besides, the outcome in [13], in test [14], in test [15], in [16], in test [17] and in test [18] was inactive. Also, the outcome in test [19] was inactive.
In the case of `Cc1c(O)cccc1O`, the result in test [1], in test [2], in test [3], in [4], in [5] and in test [6] was inactive. The result in [7], in test [8], in test [9], in [10], in [11] and in test [20] was inactive. Besides, the result in test [12], in test [13], in test [14], in [15], in test [16] and in [17] was inactive. Besides, the outcome in [18] and in test [19] was inactive.
As for `CC(C)CCCCCOC(=O)CS`, the result in test [2], in test [3], in [4], in test [5], in [6] and in test [7] was inactive. The result in test [8], in test [9], in test [10], in test [11], in test [20] and in test [12] was inactive. Further, the outcome in test [13], in [14], in test [15], in test [16], in test [17] and in test [18] was inactive. Moreover, the result in [19] was inactive.
